We go through 31 compounds from PubChem BioAssay (NCATS).

The structures appear in SMILES notation. Records with an inconclusive call do not appear. Values without a mark were called inactive. Calls follow the shape of the dose curve; as a rule, active = well fitted inhibition curve with a large enough effect; inconclusive = small, poorly fitted or top-dose-only effect; inactive = flat fitted curve, though single readings scatter.
% is scaled to controls: 0 for no effect and ±100 for the full control effect.

A short description of the assay: Drug repurposing screens with cells derived from glioblastoma tumor samples (AID 1345199). Also: nearly all actives have a fitted effect of over 40% in size. As to conditions: GBM patient neurospheres viability, ATP luminescence, 48 h; at 45.9 µM (top of the series); tumour line B. An outline of the steps: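 Four patient lines of CD133+ GBM neurospheres were screened at several concentrations; hits were retested in those lines plus three slower-growing GBM lines, using 48-hour treatment and ATP-based viability.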
As for `CC(CSC(=O)c1ccccc1)C(=O)N1C[C@@H](Sc2ccccc2)C[C@H]1C(=O)O` (stereo partly specified), the activity, negative = cell killing was -5.59%.
Regarding `Cc1cc(-n2nc3ccc(Cl)cc3n2)c(O)c(C(C)(C)C)c1`, the activity, negative = cell killing is -1.32%.
As for `CC(=O)OC[C@H]1O[C@@](COC(C)=O)(O[C@H]2O[C@H](COC(C)=O)[C@@H](OC(C)=O)[C@H](OC(C)=O)[C@H]2OC(C)=O)[C@@H](OC(C)=O)[C@@H]1OC(C)=O`, the activity, negative = cell killing is -8.85%.
Consider `O=c1[nH]c(=O)c2ccccc2o1`, for which the activity, negative = cell killing is -11%.
In the case of `Cc1onc(-c2ccccc2)c1-c1ccc(S(N)(=O)=O)cc1` it was -8.7%.
For the compound `CC1CCN(CCCC(=O)c2ccc(F)cc2)CC1`, the activity, negative = cell killing is -15.8%.
As to `CCOC(=O)[C@H](CCc1ccccc1)N[C@@H](C)C(=O)N1Cc2cc(OC)c(OC)cc2C[C@H]1C(=O)O`, the activity, negative = cell killing is -9.77%.
Turning to `Cc1cc(OI)c(C(C)C)cc1-c1cc(C(C)C)c(OI)cc1C`, the activity, negative = cell killing is -6.87%.
In the case of `CC1CCc2cc(F)cc3c(=O)c(C(=O)O)cn1c23` (stereo unspecified) it was -0.458%; in that of `COc1ccccc1Oc1c(NS(=O)(=O)c2ccc(C(C)(C)C)cc2)nc(-c2ncccn2)nc1OCCO`, -11.9%.
In the case of `NS(=O)(=O)c1ccc(C(=O)O)cc1` it was -5.24%; in that of `CCOc1cc(NC(C)=O)ccc1C(=O)OC`, -7.75%.
For `CCCCCCCCCCCCCCCCC(C(=O)O)C(O)(CC(=O)O)C(=O)O` (stereo unspecified), the activity, negative = cell killing was -24.2%.
In the case of `CCOC(=O)c1cccnc1` it was -7.07%; in that of `CN1CCN(C(=O)C2CCCCC2)CC1`, -7.62%.
In the case of `CCN(CC)CCOC(=O)C(c1ccccc1)c1ccccc1` it was -13.3%.
Under `NC(=O)N[C@@H](CCC(=O)O)C(=O)O` stands -6.35%.
`O=C(/C=C/c1ccccc1)OCc1ccccc1`: the activity, negative = cell killing was -5.75%.
In the case of `CC(C)c1cc2c(cc1S(=O)(=O)O)[C@@]1(C)CCC[C@@](C)(C(=O)O)[C@@H]1CC2` it was -17.5%; in that of `O=C(O)Cn1c(C(=O)Nc2nc(-c3ccccc3Cl)cs2)cc2ccccc21`, -16.8%; in that of `CN1C[C@@H]2C[C@H]1CN2c1cc2c(cc1F)c(=O)c(C(=O)O)cn2C1CC1`, 4.99%.
Under `O=C1c2ccccc2C(=O)C1c1ccc(Br)cc1` stands -20.2%; under `Nc1c2c(nc3c1CCC3)CCCC2`, -2.28%; under `CCCCCCCC(=O)OCC(O)CO` (stereo unspecified), -0.0604%.
As for `Cc1ccc(S(=O)(=O)NC(=O)NC2CCCCC2)cc1`, the activity, negative = cell killing was -0.759%.
In the case of `COc1ccc(C(=O)N2CCN(CC(=O)N3CCOCC3)CC2)cc1` it was -0.665%; in that of `CCCCCCCCCCC(CO)CCCCCCCC` (stereo unspecified), -11.9%.
In the case of `Cc1[nH]c(C)c(Cl)c(=O)c1Cl`, the activity, negative = cell killing was -9.77%.
In the case of `NC(=O)c1ccc([N+](=O)[O-])cc1Cl` it was -9.49%.
For the compound `NC(=O)CCCCC1CCSS1` (stereo unspecified), the activity, negative = cell killing was -3.9%.
Under `CCCCCC(C)N` (stereo unspecified) stands -17%.
